# Unmarked numbers belong to inactive results. Results filed as inconclusive are left out. A call without a number means that no potency is given here. Active and inactive are the calls of the source. The call rests on the fitted dose curve; in most records, active means well fitted curve in the direction sought with a large enough effect in the repeat runs; inconclusive means weak or mixed curves; inactive means no such curve, though single readings can be large; an effect the other way counts as inactive or inconclusive.
# Columns and labels:
# [1] = Human pregnane X receptor (PXR) small molecule agonists, qHTS cell viability counter screen (AID 1346977); further: nearly all actives have a fitted effect of over 50% in size; further: potency means the concentration at half of the fitted maximal effect
# Procedure, shortened: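 Readout is CellTiter-Fluor fluorescence from PXR-Luc HepG2 cells. Plated cells rested 5hr, then were treated with compounds for 24hr at 37C and 5% CO2, with reagent present during the last hour.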
# [2] = Caspase-3/7 induction in HepG2 cells by small molecules, qHTS assay (AID 1346978); further: nearly all actives have a fitted effect of over 15% in size
# Procedure, shortened: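 Wild-type HepG2 cells, 2,000/well, settled 5 hr at 37 C and 5% CO2, then compound-treated for 17 hr; caspase-3/7 activity read by luminescent Caspase-Glo 3/7 after 30 min at room temperature.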
# [3] = Caspase-3/7 induction in CHO-K1 cells by small molecules, qHTS cell viability counter screen (AID 1346979); further: nearly all actives have a fitted effect of over 35% in size
# Procedure, shortened: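 To flag cytotoxic compounds, treated CHO-K1 wild-type cells were given CellTiter-Fluor at 16hr and read fluorescently after 1hr at 37C; the caspase-3/7 luminescence was measured in these same wells.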
# [4] = Caspase-3/7 induction in CHO-K1 cells by small molecules, qHTS assay (AID 1346980); further: nearly all actives have a fitted effect of over 15% in size
# Procedure, shortened: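 Wild-type CHO-K1 cells exposed to compounds for 17hr at 37 C, 5% CO2. Caspase-3/7 activity then measured by Caspase-Glo 3/7 luminescence after 30min at room temperature.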
# [5] = Caspase-3/7 induction in HepG2 cells by small molecules, qHTS cell viability counter screen (AID 1346981); further: nearly all actives have a fitted effect of over 30% in size; further: potency means the concentration at half of the fitted maximal effect; on activity change, negative = cytotoxicity: series mostly up to about 92 µM
# Procedure, shortened: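 Fluorescence read-out of live-cell protease activity (CellTiter-Fluor) after 1 hr with reagent. This was measured in the same wells as the caspase-3/7 luminescence, on HepG2 cells exposed to DMSO-dissolved compounds for 16 hr at 37 C.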
# [6] = target: Cytochrome P450 2D6 (Homo sapiens) (UniProt P10635); assay: Cytochrome P450 Family 2 Subfamily D Member 6 (CYP2D6) small molecule antagonists: luciferase reporter qHTS assay (AID 1671196); further: nearly all actives have a fitted effect of over 50% in size; further: potency means the concentration at half of the fitted maximal effect; on activity change, negative = inhibition: series mostly up to about 120 µM
# Sequence of Cytochrome P450 2D6 (Homo sapiens) (P10635 whole entry, looked up): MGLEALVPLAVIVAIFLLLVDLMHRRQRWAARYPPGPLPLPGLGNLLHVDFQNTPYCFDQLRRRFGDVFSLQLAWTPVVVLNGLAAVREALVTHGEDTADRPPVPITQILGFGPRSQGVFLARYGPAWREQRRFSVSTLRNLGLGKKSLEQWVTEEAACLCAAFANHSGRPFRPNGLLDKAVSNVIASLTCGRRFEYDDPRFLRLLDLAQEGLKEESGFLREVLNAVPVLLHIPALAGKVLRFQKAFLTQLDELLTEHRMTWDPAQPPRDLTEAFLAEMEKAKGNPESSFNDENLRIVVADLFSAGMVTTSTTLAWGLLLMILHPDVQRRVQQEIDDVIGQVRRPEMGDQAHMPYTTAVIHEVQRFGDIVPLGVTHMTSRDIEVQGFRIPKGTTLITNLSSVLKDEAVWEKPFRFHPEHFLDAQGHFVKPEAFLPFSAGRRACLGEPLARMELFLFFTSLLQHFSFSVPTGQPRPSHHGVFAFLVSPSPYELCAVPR
# Procedure, shortened: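 Luminogenic proluciferin substrate, CYP2D6 enzyme; 10 min RT preincubation with compound, NADPH regeneration system added, 1 h RT. Stop/detection reagent, 20 min RT, luminescence read (RLU). Signal proportional to CYP activity.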
# [7] = target: Cytochrome P450 2C19 (Homo sapiens) (UniProt P33261); assay: Cytochrome P450 Family 2 Subfamily C Member 19 (CYP2C19) small molecule antagonists: luciferase reporter qHTS assay (AID 1671197); further: nearly all actives have a fitted effect of over 65% in size; further: potency means the concentration at half of the fitted maximal effect; on activity change, negative = inhibition: series mostly up to about 120 µM
# Sequence of Cytochrome P450 2C19 (Homo sapiens) (P33261 whole entry, looked up): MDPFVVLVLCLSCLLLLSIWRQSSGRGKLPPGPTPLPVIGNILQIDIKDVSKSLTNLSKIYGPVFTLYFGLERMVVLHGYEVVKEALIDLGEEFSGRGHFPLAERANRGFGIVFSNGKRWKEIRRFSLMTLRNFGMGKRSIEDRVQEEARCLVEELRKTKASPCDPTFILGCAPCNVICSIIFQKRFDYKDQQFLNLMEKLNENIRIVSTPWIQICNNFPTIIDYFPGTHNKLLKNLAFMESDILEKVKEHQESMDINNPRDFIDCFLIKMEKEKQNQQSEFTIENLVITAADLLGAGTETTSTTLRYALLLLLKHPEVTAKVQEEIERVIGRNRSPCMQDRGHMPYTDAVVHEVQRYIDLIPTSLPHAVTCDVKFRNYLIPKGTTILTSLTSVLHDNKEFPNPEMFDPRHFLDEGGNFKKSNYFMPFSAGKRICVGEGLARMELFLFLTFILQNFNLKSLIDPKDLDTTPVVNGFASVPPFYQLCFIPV
# Procedure, shortened: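 Compounds were tested on CYP2C19 activity via proluciferin conversion to luciferin. The 37C, 1 h reaction followed NADPH addition; detection reagent stopped it.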
# [8] = target: Cytochrome P450 2C9 (Homo sapiens) (UniProt P11712); assay: Cytochrome P450 Family 2 Subfamily C Member 9 (CYP2C9) small molecule antagonists: luciferase reporter qHTS assay (AID 1671198); further: nearly all actives have a fitted effect of over 50% in size; further: potency means the concentration at half of the fitted maximal effect; on activity change, negative = inhibition: series mostly up to about 120 µM
# Sequence of Cytochrome P450 2C9 (Homo sapiens) (P11712 whole entry, looked up): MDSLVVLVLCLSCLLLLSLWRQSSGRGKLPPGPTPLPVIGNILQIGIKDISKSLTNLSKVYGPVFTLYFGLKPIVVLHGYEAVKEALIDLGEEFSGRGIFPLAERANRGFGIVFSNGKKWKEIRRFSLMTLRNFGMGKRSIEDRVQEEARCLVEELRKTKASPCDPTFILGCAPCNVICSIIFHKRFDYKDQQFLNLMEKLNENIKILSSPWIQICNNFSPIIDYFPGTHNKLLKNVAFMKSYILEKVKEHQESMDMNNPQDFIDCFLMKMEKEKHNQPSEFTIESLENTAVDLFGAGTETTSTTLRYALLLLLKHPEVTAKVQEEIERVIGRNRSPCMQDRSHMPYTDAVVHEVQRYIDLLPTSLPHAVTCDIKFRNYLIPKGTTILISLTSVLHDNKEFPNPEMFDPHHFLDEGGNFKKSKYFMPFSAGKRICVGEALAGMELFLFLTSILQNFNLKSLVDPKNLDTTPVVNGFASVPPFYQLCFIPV
# Procedure, shortened: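 P450-Glo proluciferin substrate with CYP2C9 enzyme; 10 min RT preincubation, then NADPH regeneration 1 h at 37C; luciferin detection reagent 20 min RT, luminescence in relative luminescence units.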
# [9] = target: Voltage-gated inwardly rectifying potassium channel KCNH2 (Homo sapiens) (UniProt Q12809); assay: Human Ether-a-go-go-Related Gene (hERG) channel small molecule antagonists: fluorescence cell-based qHTS assay (AID 1671200);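 further: hERG-expressing U2OS cells given a thallium stimulus after FluxOR II dye loading; series mostly up to about 77 µM; nearly all actives have a fitted effect of over 50% in size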
# Sequence of Voltage-gated inwardly rectifying potassium channel KCNH2 (Homo sapiens) (Q12809 whole entry, looked up): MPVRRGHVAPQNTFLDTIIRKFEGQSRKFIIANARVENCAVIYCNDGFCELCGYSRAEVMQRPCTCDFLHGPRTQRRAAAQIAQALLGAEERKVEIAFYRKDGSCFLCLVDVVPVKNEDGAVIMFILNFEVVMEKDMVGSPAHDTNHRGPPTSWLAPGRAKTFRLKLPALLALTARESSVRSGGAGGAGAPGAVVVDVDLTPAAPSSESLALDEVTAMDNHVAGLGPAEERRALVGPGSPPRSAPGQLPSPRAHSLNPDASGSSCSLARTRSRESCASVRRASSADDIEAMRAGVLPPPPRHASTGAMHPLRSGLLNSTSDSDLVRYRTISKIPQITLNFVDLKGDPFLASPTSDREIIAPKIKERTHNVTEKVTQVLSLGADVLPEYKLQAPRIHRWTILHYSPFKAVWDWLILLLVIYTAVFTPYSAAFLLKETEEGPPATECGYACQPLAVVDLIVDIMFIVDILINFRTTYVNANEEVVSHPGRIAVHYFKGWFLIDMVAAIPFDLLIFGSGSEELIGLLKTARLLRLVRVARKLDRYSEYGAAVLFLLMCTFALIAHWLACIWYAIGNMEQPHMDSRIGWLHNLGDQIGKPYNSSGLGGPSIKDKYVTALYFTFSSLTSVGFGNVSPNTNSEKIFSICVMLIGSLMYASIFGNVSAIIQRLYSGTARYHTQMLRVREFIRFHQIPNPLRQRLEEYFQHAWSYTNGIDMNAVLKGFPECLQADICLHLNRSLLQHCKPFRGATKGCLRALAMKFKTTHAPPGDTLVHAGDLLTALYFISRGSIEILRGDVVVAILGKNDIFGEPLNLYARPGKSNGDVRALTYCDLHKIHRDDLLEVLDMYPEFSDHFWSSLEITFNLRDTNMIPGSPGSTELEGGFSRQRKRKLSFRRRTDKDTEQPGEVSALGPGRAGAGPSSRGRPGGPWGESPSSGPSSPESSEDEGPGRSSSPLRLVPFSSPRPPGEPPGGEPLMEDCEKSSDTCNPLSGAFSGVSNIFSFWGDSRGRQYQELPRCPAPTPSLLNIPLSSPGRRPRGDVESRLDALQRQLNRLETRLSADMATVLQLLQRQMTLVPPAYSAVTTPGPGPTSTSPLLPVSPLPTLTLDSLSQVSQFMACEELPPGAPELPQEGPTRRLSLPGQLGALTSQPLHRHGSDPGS
# Procedure, shortened: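 Measured: Tl+ flux via fluorescence (480/540 nm) in hERG-expressing U2OS cells after 1 h dye loading at room temperature.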
# [10] = target: Cytochrome P450 3A4 (Homo sapiens) (UniProt P08684); assay: Cytochrome P450 Family 3 Subfamily A Member 4 (CYP3A4) small molecule antagonists: luciferase reporter qHTS assay (AID 1671201); further: nearly all actives have a fitted effect of over 50% in size; further: potency means the concentration at half of the fitted maximal effect; on activity change, negative = inhibition: series mostly up to about 120 µM
# Sequence of Cytochrome P450 3A4 (Homo sapiens) (P08684 whole entry, looked up): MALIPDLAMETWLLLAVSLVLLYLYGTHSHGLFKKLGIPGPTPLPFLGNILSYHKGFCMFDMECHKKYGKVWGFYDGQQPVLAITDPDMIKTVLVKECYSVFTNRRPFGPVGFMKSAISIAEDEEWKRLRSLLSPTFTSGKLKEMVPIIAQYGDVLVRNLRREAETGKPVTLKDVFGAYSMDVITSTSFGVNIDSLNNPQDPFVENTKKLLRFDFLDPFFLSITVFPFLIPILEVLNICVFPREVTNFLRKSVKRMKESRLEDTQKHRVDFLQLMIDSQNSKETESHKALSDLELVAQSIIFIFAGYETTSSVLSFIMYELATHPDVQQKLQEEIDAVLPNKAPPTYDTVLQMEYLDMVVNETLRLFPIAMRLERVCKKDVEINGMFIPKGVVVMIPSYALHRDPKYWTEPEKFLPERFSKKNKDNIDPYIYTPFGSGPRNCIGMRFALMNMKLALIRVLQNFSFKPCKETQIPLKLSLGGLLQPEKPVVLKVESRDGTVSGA
# Procedure, shortened: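 Setup: enzyme-substrate mix, compound pin transfer, 10 min RT. Reaction: NADPH regeneration solution, 1 h RT. Readout: detection reagent stops turnover, luminescence measured after 20 min, expressed in relative luminescence units.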
# [11] = target: Cytochrome P450 1A2 (Homo sapiens) (UniProt P05177); assay: Cytochrome P450 Family 1 Subfamily A Member 2 (CYP1A2) small molecule antagonists: luciferase reporter qHTS assay (AID 1671199); further: nearly all actives have a fitted effect of over 50% in size; further: potency means the concentration at half of the fitted maximal effect; on activity change, negative = inhibition: series mostly up to about 120 µM
# Sequence of Cytochrome P450 1A2 (Homo sapiens) (P05177 whole entry, looked up): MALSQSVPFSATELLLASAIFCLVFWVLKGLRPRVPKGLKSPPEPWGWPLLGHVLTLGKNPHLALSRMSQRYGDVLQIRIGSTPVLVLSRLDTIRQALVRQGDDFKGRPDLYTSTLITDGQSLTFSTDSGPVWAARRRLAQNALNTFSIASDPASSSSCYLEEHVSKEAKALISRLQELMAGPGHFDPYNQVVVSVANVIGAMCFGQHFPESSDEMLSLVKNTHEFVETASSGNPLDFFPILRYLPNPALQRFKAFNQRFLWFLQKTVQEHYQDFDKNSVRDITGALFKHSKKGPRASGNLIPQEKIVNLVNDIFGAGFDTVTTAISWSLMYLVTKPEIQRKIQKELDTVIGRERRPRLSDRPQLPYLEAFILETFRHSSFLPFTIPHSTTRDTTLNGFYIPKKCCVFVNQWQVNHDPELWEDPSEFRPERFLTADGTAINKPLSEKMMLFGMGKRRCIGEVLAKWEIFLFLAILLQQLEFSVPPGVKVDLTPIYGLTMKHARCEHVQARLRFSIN
# Procedure, shortened: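 Luminescence readout (relative luminescence units) after luciferin detection reagent, 20 min RT. Preceded by 1 h room-temperature CYP1A2 reaction with NADPH regeneration solution following 10 min compound preincubation with enzyme and proluciferin substrate. Furafylline positive control.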
# [12] = target: Nuclear receptor subfamily 1 group I member 2 (Homo sapiens) (UniProt O75469); assay: Human pregnane X receptor (PXR) small molecule agonists, qHTS assay (AID 1346982); further: nearly all actives have a fitted effect of over 35% in size; further: potency means the concentration at half of the fitted maximal effect
# Sequence of Nuclear receptor subfamily 1 group I member 2 (Homo sapiens) (O75469 whole entry, looked up): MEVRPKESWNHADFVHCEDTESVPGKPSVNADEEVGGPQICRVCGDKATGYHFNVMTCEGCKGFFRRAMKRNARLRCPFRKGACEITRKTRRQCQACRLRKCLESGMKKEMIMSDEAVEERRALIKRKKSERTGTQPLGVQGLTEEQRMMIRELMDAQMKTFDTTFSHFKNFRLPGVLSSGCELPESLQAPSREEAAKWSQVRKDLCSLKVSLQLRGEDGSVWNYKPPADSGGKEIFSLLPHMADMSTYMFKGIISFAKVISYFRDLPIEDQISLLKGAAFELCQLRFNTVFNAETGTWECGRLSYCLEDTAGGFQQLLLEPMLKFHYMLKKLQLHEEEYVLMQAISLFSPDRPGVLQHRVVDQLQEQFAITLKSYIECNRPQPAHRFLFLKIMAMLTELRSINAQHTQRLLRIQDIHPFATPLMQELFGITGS
# Procedure, shortened: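 HepG2 PXR-Luc reporter line, 5% charcoal-stripped FBS; 5 hr pre-incubation, compound (DMSO) 24 hr at 37 C/5% CO2; ONE-Glo 30 min RT; luminescence read-out.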
# [13] = target: Nuclear receptor subfamily 1 group I member 2 (Rattus norvegicus) (UniProt Q9R1A7); assay: Rat pregnane X receptor (rPXR) activation by small molecules, qHTS assay (AID 1346983); conditions: rPXR luciferase reporter cells, One-Glo luminescence, 24 h; max activation: active compounds read high; further: nearly all actives have a fitted effect of over 20% in size
# Sequence of Nuclear receptor subfamily 1 group I member 2 (Rattus norvegicus) (Q9R1A7 whole entry, looked up): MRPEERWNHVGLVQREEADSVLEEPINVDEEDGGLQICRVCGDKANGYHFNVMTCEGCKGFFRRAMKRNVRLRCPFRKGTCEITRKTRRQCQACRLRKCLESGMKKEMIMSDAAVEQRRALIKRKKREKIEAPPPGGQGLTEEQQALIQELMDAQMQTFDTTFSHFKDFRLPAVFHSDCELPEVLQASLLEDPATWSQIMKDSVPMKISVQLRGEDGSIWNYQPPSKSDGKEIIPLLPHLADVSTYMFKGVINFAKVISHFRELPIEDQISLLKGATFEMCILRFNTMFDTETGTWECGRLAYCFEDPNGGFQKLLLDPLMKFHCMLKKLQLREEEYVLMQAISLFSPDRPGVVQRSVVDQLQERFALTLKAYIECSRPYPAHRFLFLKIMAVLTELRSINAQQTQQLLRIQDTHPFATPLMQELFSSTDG
# Procedure, shortened: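 Cell-based rPXR activation assay: rPXR cells, 2,000 per well, rested 5hr at 37 C, then exposed to compounds in DMSO for 24 hr at 37 C. Luciferase activity read by One-Glo luminescence after 30 min at room temperature.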
# [14] = target: Nuclear receptor subfamily 1 group I member 2 (Homo sapiens) (UniProt O75469); assay: CYP3A4 induction through human pregnane X receptor (PXR) by small molecules, qHTS assay (AID 1346984); further: nearly all actives have a fitted effect of over 40% in size
# Procedure, shortened: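 HepG2-derived DPX-2 line carrying PXR plus a CYP3A4-promoter luciferase reporter; cells plated 5 hr, compound-exposed 24 hr at 37C. CYP3A4 activity probed with 3uM (final) Luciferin-IPA for 3hr, then luciferase read after One-Glo.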
# [15] = target: Nuclear receptor subfamily 1 group I member 2 (Homo sapiens) (UniProt O75469); assay: Human pregnane X receptor (PXR) activation by small molecules, qHTS assay (AID 1346985); further: nearly all actives have a fitted effect of over 40% in size; further: potency means the concentration at half of the fitted maximal effect
# Procedure, shortened: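 DPX-2 cells (HepG2 co-transfected with a PXR response element and a CYP3A4-promoter luciferase construct) were seeded at 2,000 per well, rested 5 hr at 37C, then exposed to DMSO-dissolved compounds for 24 hr. Activation was read as luciferase luminescence.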
smiles,measurement,setting,value
O=C(O)c1ccco1,Potency,[1],inactive
same,Potency,[2],inactive
same,Potency,[3],inactive
same,Potency,[4],inactive
same,Potency,[5],inactive
same,Potency,[6],inactive
same,Potency,[7],inactive
same,Potency,[8],inactive
same,Potency,[9],inactive
same,Potency,[10],inactive
COCCCN1CCC(NC(=O)c2cc(Cl)c(N)c3c2OCC3)CC1,Potency,[1],inactive
same,Potency,[2],inactive
same,Potency,[3],inactive
same,Potency,[4],inactive
same,Potency,[5],inactive
same,Potency,[6],3.89 µM (active)
same,Potency,[8],3.09 µM (active)
same,Potency,[11],inactive
same,Potency,[9],inactive
same,Potency,[10],inactive
CCCCCCCN,Potency,[1],inactive
same,Potency,[2],inactive
same,Potency,[3],inactive
same,Potency,[4],inactive
same,Potency,[5],inactive
same,Potency,[7],inactive
same,Potency,[8],inactive
same,Potency,[10],inactive
CCCCC(CC)COC(=O)COc1ccc(Cl)cc1Cl (configuration not stated),Potency,[1],inactive
same,Potency,[2],inactive
same,Potency,[3],inactive
same,Potency,[4],inactive
same,Potency,[5],inactive
same,Potency,[12],inactive
same,Potency,[7],20.3 µM (active)
same,Potency,[8],32.2 µM (active)
same,Potency,[9],inactive
same,Potency,[10],32.2 µM (active)
COC(C)OC,Potency,[1],inactive
same,Potency,[2],inactive
same,Potency,[3],inactive
same,Potency,[4],inactive
same,Potency,[5],inactive
same,Potency,[7],inactive
same,Potency,[8],inactive
same,Potency,[11],inactive
same,Potency,[9],inactive
same,Potency,[10],inactive
C[C@@H](c1ncncc1F)C(O)(Cn1cncn1)c1ccc(F)cc1F (some centres not stated),Potency,[1],inactive
same,Potency,[2],inactive
same,Potency,[3],inactive
same,Potency,[4],inactive
same,Potency,[5],inactive
same,Potency,[6],inactive
Cc1[nH]c(C)c(Cl)c(=O)c1Cl,"activity change, negative = cytotoxicity",[1],6.66% [at 19 µM]
same,caspase activation,[2],0.0051% [at 19 µM]
same,"activity change, negative = cytotoxicity",[3],1.93% [at 19 µM]
same,"activity change, negative = cytotoxicity",[5],-0.581% [at 19 µM]
same,activation,[12],-7.31% [at 19 µM]
same,max activation,[13],-3.17%
same,Potency,[14],inactive
same,Potency,[15],inactive
same,"activity change, negative = inhibition",[6],-9.89% [at 23.6 µM]
same,Potency,[7],inactive
same,"activity change, negative = inhibition",[8],23.2% [at 23.6 µM]
same,"activity change, negative = inhibition",[9],-0.502% [at 15.8 µM]
same,"activity change, negative = inhibition",[10],19.3% [at 23.6 µM]
Cc1ccc(C(C)OC(=O)C2(C)CCC(C(=O)O)C2(C)C)cc1 (configuration not stated),Potency,[1],inactive
same,Potency,[2],inactive
same,Potency,[3],inactive
same,Potency,[4],inactive
same,Potency,[5],inactive
same,Potency,[12],inactive
same,Potency,[7],inactive
same,Potency,[11],inactive
same,Potency,[9],inactive
same,Potency,[10],inactive
COc1ccnc(CS(=O)c2nc3ccc(OC(F)F)cc3[nH]2)c1OC (configuration not stated),Potency,[1],inactive
same,Potency,[2],inactive
same,Potency,[3],inactive
same,Potency,[4],inactive
same,Potency,[5],inactive
same,max activation,[13],0.184%
same,Potency,[6],2.75 µM (active)
same,Potency,[7],13.8 µM (active)
same,Potency,[8],34.7 µM (active)
same,Potency,[11],17.4 µM (active)
CCOc1ccc(O)cc1,Potency,[1],inactive
same,Potency,[2],inactive
same,Potency,[3],inactive
same,Potency,[4],inactive
same,Potency,[5],inactive
same,Potency,[6],inactive
same,Potency,[9],inactive
same,Potency,[10],inactive
COc1cc(Cl)c(OC)cc1N,Potency,[1],inactive
same,Potency,[2],inactive
same,Potency,[3],inactive
same,Potency,[4],inactive
same,Potency,[5],inactive
same,Potency,[12],48.6 µM (active)
same,Potency,[7],22.4 µM (active)
same,Potency,[11],5.03 µM (active)
same,Potency,[9],inactive
same,Potency,[10],31.7 µM (active)
CCC(C)c1cc(C(C)(C)C)c(O)c(C(C)(C)C)c1 (configuration not stated),Potency,[1],inactive
same,Potency,[2],inactive
same,Potency,[3],inactive
same,Potency,[4],inactive
same,Potency,[5],inactive
same,Potency,[12],47.6 µM (active)
same,Potency,[7],inactive
same,Potency,[11],62.1 µM (active)
same,Potency,[10],19.6 µM (active)
COc1cccc(N(C)C(=S)Oc2ccc3c(c2)CCCC3)n1,Potency,[1],inactive
same,Potency,[2],inactive
same,Potency,[4],inactive
same,Potency,[5],inactive
same,Potency,[12],8.41 µM (active)
same,Potency,[15],1.26 µM (active)
same,Potency,[6],inactive
same,Potency,[7],2.75 µM (active)
same,Potency,[11],24.5 µM (active)
same,Potency,[9],inactive
CCCCCC[C@@H](O)C/C=C\CCCCCCCC(=O)OC,Potency,[1],inactive
same,Potency,[2],inactive
same,Potency,[4],inactive
same,Potency,[5],inactive
same,Potency,[12],inactive
same,Potency,[6],inactive
same,Potency,[7],25.3 µM (active)
same,Potency,[8],12.7 µM (active)
same,Potency,[9],inactive
same,Potency,[10],inactive
O=C(NCCO[N+](=O)[O-])c1cccnc1,Potency,[1],inactive
same,Potency,[2],inactive
same,Potency,[3],inactive
same,Potency,[5],inactive
same,max activation,[13],-6.7%
same,Potency,[8],inactive
same,Potency,[11],inactive
same,Potency,[9],inactive
C[C@@H]1C[C@H]2O[C@@]3(O[C@@H]2C(C)(C)O)[C@H](O)[C@@]2(C)[C@@H]4CC[C@H]5C(C)(C)[C@@H](O[C@@H]6OC[C@@H](O)[C@H](O)[C@H]6O)CC[C@@]56C[C@@]46CC[C@]2(C)[C@@H]13,Potency,[1],inactive
same,Potency,[2],inactive
same,Potency,[3],inactive
same,Potency,[5],inactive
same,Potency,[7],inactive
same,Potency,[9],inactive
CCCNCC(O)COc1ccccc1C(=O)CCc1ccccc1 (configuration not stated),Potency,[1],29.8 µM (active)
same,Potency,[2],inactive
same,Potency,[4],inactive
same,Potency,[5],inactive
C[N+](C)(C)CCOC(=O)CCC(=O)OCC[N+](C)(C)C,Potency,[1],inactive
same,Potency,[2],inactive
same,Potency,[3],inactive
same,Potency,[5],inactive
same,Potency,[12],inactive
same,max activation,[13],-0.297%
same,Potency,[14],inactive
same,Potency,[15],inactive
same,Potency,[6],inactive
same,Potency,[8],inactive
same,Potency,[11],inactive
same,Potency,[9],inactive
same,Potency,[10],inactive
CC1OC(=O)C(C)OC1=O (configuration not stated),Potency,[1],inactive
same,Potency,[2],inactive
same,Potency,[4],inactive
same,Potency,[5],inactive
same,Potency,[12],inactive
same,Potency,[6],inactive
same,Potency,[7],inactive
same,Potency,[8],inactive
same,Potency,[11],inactive
same,Potency,[9],inactive
same,Potency,[10],inactive
CC1=CC=C(C(C)C)CC1,Potency,[1],inactive
same,Potency,[2],inactive
same,Potency,[4],inactive
same,Potency,[5],inactive
same,Potency,[12],inactive
same,Potency,[6],inactive
same,Potency,[7],35.6 µM (active)
same,Potency,[8],63.3 µM (active)
same,Potency,[9],inactive
same,Potency,[10],39.9 µM (active)
Cc1cccc(C)c1NC(=O)CN(CC(=O)O)CC(=O)O,Potency,[1],inactive
same,Potency,[2],inactive
same,Potency,[3],inactive
same,Potency,[5],inactive
same,Potency,[12],inactive
same,max activation,[13],-0.0723%
same,Potency,[14],inactive
same,Potency,[15],inactive
same,Potency,[7],inactive
same,Potency,[8],inactive
same,Potency,[9],inactive
same,Potency,[10],inactive
Cc1ccc(N=Nc2c(O)c(C(=O)O)cc3ccccc23)c(S(=O)(=O)O)c1,Potency,[1],23.6 µM (active)
same,Potency,[2],inactive
same,Potency,[4],inactive
same,Potency,[5],29.7 µM (active)
same,Potency,[12],inactive
same,Potency,[6],inactive
same,Potency,[7],inactive
same,Potency,[9],inactive
same,Potency,[10],inactive
